D1 ag – Allosteric Agonists of the Human D1 Dopamine Receptor: qHTS | HEK293 T-REx D1 cells, calcium flux, agonist mode | actives 1% (n = 360,000) | D(1A) dopamine receptor (Homo sapiens), P21728 | activation, % at 2 µM; in the data active = activation above about 30%
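Tetracycline-induced HEK293 TREx D1 cells, force-coupled to calcium signalling, were dye-loaded with a no-wash calcium kit. Compound was pin-added after a 10 s baseline. Fluorescence was read kinetically at 1 cycle/s for 180 s, with calcium rises flagged as agonism.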
D1 antag – Antagonist of Human D 1 Dopamine Receptor: qHTS; D(1A) dopamine receptor (Homo sapiens), P21728; HEK293 TREx D1 cells, calcium flux, dopamine EC80; hits give low values; activity change, negative = inhibition, % at 10 µM; actives 3.2% (n = 360,000); AID 504652, 2011; in the data active = activity change below about -30%
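Calcium flux readout: force-coupled, inducible Hek293 Trex D1 line, cells induced overnight at 30 C with tetracycline, dye-loaded 30–90 min at RT. Antagonism scored against EC80 dopamine challenge given 180 s after compound.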
DRD3 agonist – qHTS of D3 Dopamine Receptor Agonist: qHTS; max activation, %; D3R DiscoveRx beta-arrestin cells, luminescence, 90 min; D(3) dopamine receptor (Homo sapiens), P35462; AID 652048, 2013; actives 0.58% (n = 410,000); in the data active = max activation above about 30%
Target sequence (P35462 whole entry, looked up): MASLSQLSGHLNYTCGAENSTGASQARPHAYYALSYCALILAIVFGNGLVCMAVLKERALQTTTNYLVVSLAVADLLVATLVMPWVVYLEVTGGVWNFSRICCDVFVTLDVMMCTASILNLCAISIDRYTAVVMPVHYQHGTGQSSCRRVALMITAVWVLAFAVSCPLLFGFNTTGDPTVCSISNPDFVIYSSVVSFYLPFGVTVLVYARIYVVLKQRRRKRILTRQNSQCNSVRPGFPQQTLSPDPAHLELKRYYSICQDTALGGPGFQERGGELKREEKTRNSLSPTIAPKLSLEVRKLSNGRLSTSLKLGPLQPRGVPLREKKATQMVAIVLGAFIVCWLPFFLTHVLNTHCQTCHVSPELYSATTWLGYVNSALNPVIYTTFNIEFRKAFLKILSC
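Agonist mode: compounds and dopamine controls were applied to plated cells for 90 min at 37 degrees C after an overnight attachment at 1500 cells/well. Luminescent read-out followed 30 - 60 minutes at room temperature with DiscoveRx detection reagent.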
D3 antag – qHTS of D3 Dopamine Receptor Antagonist: qHTS. D3R cells, DiscoveRx beta-arrestin luminescence, antagonist mode; hits give low values. max response, negative = inhibition, %. actives 2.5% (n = 360,000); in the data active = max response below about -50%; inconclusive = no clear call, values can overlap the other calls
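Cells plated overnight at 1500 cells/well, then exposed to library compounds with dopamine controls for 90 minutes at 37 degrees C. DiscoveRx reagent added for 30–60 minutes at room temperature; luminescence read, quantitative HTS format.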
D1 PAM – Potentiators of Human D1 Dopamine Receptor: qHTS; D(1A) dopamine receptor (Homo sapiens), P21728; HEK293 TREx D1 cells, calcium flux, dopamine EC20 potentiation; potentiation, % at 10 µM; actives 0.036% (n = 360,000); in the data active = potentiation above about 30%
Of the large screens only hits and unclear results are named; the others gave an inactive call; ! = not confirmed by another sample. Only some compounds are listed: those with a hit (about 6.1% of all), similar ones and a draw of the others.

CSc1ncnc2c1ncn2CCCN1CCN(Cc2cccc3ccccc23)CC1	D3 antag -60.2 (no result: D1 ag, D1 antag, D1 PAM)
CC(C)N(C(=O)[C@H]1C[C@H](CC(=O)NCC23CC4CC(CC(C4)C2)C3)C(=O)N2CCc3c([nH]c4ccc(Cl)cc34)[C@]12C)C(C)C	DRD3 agonist 37.4 (no result: D1 ag, D1 antag, D1 PAM)
Cn1cc(/C=C2\SC(=S)N(NC(=O)c3ccccc3Cl)C2=O)c2ccccc21	none
CCCCN(C)CCNC(=O)C1CCN(c2nc3ccc(CC)cc3s2)CC1	D1 ag 65, D1 antag -55 (no result: D3 antag)
Cc1cccc(-c2nc(C#N)c(NCc3ccco3)o2)c1	D1 antag -31
Cc1cc(C)c(S(=O)(=O)n2c([N+](=O)[O-])cnc2C)c(C)c1	none
Cc1cc(N2CCN(c3ccccc3)CC2)nc(-n2nc(C)cc2C)n1	D3 antag -86
Cc1ccc(NC(=O)C(Cc2ccccc2)NS(=O)(=O)c2cccs2)cc1Cl (stereo not given)	D1 antag -42 (no result: D3 antag)
O=C(/C=C/c1ccc(S(=O)(=O)N2CCOCC2)cc1)N(CCO)Cc1ccccc1	none
COc1cc(C)ccc1OCC(=O)OCC(=O)c1[nH]c(C)c(C(C)=O)c1C	none (no result: D1 ag, D1 antag, D1 PAM)
Cc1ccc(-c2n[nH]c(=S)c3ccccc23)cc1	D1 antag -35
O=C(NCc1nnnn1-c1ccccc1)c1ccc2ccccc2c1	DRD3 agonist 105 (no result: D1 ag, D1 antag, D1 PAM)
Cc1cc(NC(=O)Nc2ccc(Cl)c(Cl)c2)n(-c2ccccc2)n1	D1 antag -44, D3 antag inconclusive
O=C1c2cccc3c(O)ccc(c23)C(=O)N1Cc1ccccc1	D1 ag 366
CCOc1ccc(CCNC(=O)c2ccc(C)c(-n3cnc4cccnc43)c2)cc1	D1 antag -30.9 (no result: D3 antag)
CCC1CN(C(=O)Nc2cc(C)ccc2OC)c2cc(Cl)ccc2O1 (stereo not given)	none (no result: D3 antag)
CCCOC(=O)c1ccc(NC(=O)c2cc(=O)[nH]c3ccccc23)cc1	D1 antag -33
CO[C@H]1C[C@H](O[C@H]2[C@H](C)[C@@H](O[C@@H]3O[C@H](C)C[C@H](N(C)C)[C@H]3OC(C)=O)[C@@H](C)C[C@]3(CO3)C(=O)[C@H](C)[C@@H](OC(C)=O)[C@@H](C)[C@@H](C)OC(=O)[C@@H]2C)O[C@@H](C)[C@@H]1OC(C)=O	none (no result: D1 ag, D1 antag, D3 antag, D1 PAM)
NC(=O)c1ccc2c(=O)c(O)c(-c3cc(Cl)c(N)c(Cl)c3)[nH]c2c1	D3 antag inconclusive
CN1CCN(C(=O)CCN2C(=O)/C(=C\c3ccccc3F)SC2=S)CC1	D1 ag 95.6
O=C(NCCSC1CCCCC1)c1ccccc1	D1 antag -77.4
O=C(NCC(c1ccc(F)cc1)N1CCOCC1)c1ccco1 (stereo not given)	none
Cc1ccc(/C=C/C(=O)Nc2ccc(Oc3ccccc3)cc2)o1	D1 antag -32
Cc1ccc(NC2C(=O)NC(=O)NC2=O)cc1	none (no result: D1 ag, D1 antag, D1 PAM)
O=S(=O)(c1cccc(F)c1)N1CCN(S(=O)(=O)c2ccc3c(c2)OCCO3)CC1	none (no result: DRD3 agonist, D3 antag)
Cc1cccc(NC(=O)NCc2cccnc2)c1C	D1 antag -34
C/C(=N\NC(=O)c1nnn(-c2nonc2N)c1-c1cccs1)c1ccc(O)cc1	none
O=C(Nc1ccc2c(c1)OCO2)c1c[nH]c(=O)n(-c2ccc(F)cc2)c1=O	none
CCOC(=O)N1CCC(Nc2c(Nc3cccc(CC)c3)c(=O)c2=O)CC1	D3 antag -62
CS(=O)(=O)NCCNc1ncc(C(F)(F)F)cc1Cl	D1 antag -31.8
CCOC(=O)C1=C(CN2CCN(c3cccc(OC)c3)CC2)NC(=O)NC1c1ccc(OC)cc1 (stereo not given)	none (no result: D3 antag)
COc1cccc(-c2nnc(SCC(=O)N3CCCc4ccccc43)o2)c1	D3 antag -52.2
CCOC(=O)c1cnc2ccc(OCC)cc2c1N1CCN(c2ccccc2)CC1	D3 antag -65.2
O=c1c2ccccc2c(-c2ccccc2)nn1-c1cc(Cl)ccc1[N+](=O)[O-]	none
O=c1c2cnn(-c3ccccc3)c2ncn1Cc1ccccn1	D1 antag -40.8
CC(=O)N1CCN(C(=O)C(Cc2c[nH]c3ccccc23)NC(=O)c2ccccc2Cl)CC1 (stereo not given)	none
Cc1cc(Oc2nc3ccccn3c(=O)c2/C=C(\C#N)C(=O)NC2CCS(=O)(=O)C2)ccc1Cl (stereo not given)	D1 antag -30.0
CN(CCC1CCOCC1)C(=O)CC1C(=O)NCCN1Cc1c(F)cccc1Cl (stereo not given)	D1 antag -52
COc1ccc(CN2C(=O)C(Cc3ccccc3)Nc3ncnc(N4CCOCC4)c32)cc1 (stereo not given)	D3 antag inconclusive
COc1ccc(Cc2c(-c3ccc(C#N)cc3)nc3c(Cl)cc(C(F)(F)F)cn23)c(C)c1	none (no result: D1 ag, D1 antag, D1 PAM)
Cc1ccc(NC(=O)CN(C)C(=O)c2ccccc2Sc2ccccc2C#N)cc1	none
Cc1ccc(-c2nc3c(Cl)cc(C(F)(F)F)cn3c2Cc2ccsc2)cc1	D3 antag -59 (no result: D1 ag, D1 antag, D1 PAM)
CCCCC1=CC2=CC(=O)C(C)(OC(=O)CC)C(=O)C2=CN1c1cccc(C#N)c1 (stereo not given)	DRD3 agonist 32.4 (no result: D1 ag, D1 antag, D1 PAM)
CC(C)CN1C(=O)C(=O)N(CC(=O)c2ccc3c(c2)OCO3)C1=O	none
COc1ccc(/C(C#N)=C/c2ccccn2)cc1	none
CCN1C(=O)[C@H]2[C@@H](c3ccc(-c4ccc(F)cc4)c(OC)c3)N[C@@](C)(C(=O)OC)[C@H]2C1=O	D3 antag -51
COc1ccc(CN2COc3ccc4c(-c5ccccc5)cc(=O)oc4c3C2)cc1	none (no result: D3 antag)
CN1CCC/C1=C/C=C1\SC(=S)NC1=O	D1 ag 80.9, D3 antag -64.3
C/C(=N/Nc1ccc([N+](=O)[O-])cc1)c1ccc(C)cc1C	D3 antag inconclusive
CCCC1=NN(C(=O)Cc2ccc([N+](=O)[O-])cc2)C(O)(C(F)(F)F)C1 (stereo not given)	none
CC(COc1ccccc1)N1CCC(CO)(CCc2ccccc2)CC1 (stereo not given)	D1 ag 35, D3 antag -62
O=C(NC1CCCCC1)C1CCCN(S(=O)(=O)c2cccc3cccnc23)C1 (stereo not given)	D1 antag -30
COc1ccccc1NC(=O)c1ccc(NC2=NC3CS(=O)(=O)CC3S2)cc1 (stereo not given)	D1 antag -35
CSc1nncc(/C(C)=N\Nc2cccc(C)c2)n1	none
Cc1ccc(C(C)C)c(OCC(=O)N/N=C/c2cccn2C)c1	DRD3 agonist 31
Cc1ccc(-n2c(-c3nn(C)c(C)c3Cl)n[nH]c2=S)cc1	D3 antag -57
COc1ccccc1CNC(=O)CN1C(=O)NC(Cc2ccccc2)(c2ccccc2)C1=O (stereo not given)	none (no result: D1 ag, D1 antag, D1 PAM)
COc1cc(OC)cc(-c2nc3ccccc3c(=O)n2OC(=O)c2ccccc2C)c1	DRD3 agonist 34
CCOC(=O)C1CCCN(C(=O)Cn2cnc3c2c(=O)n(C)c(=O)n3C)C1 (stereo not given)	DRD3 agonist 32
CCC(=O)Nc1c(-c2ccc(Cl)cc2)c(=O)c2ccccc2n1C	none
Cc1ccc(Nc2nnns2)cc1	none
CCOc1cc(/C=C2\CCCC(C(=O)C(F)(F)F)=C2O)ccc1O	D3 antag -52
